Results: PubChem BioAssay AID624331 (National Center for Advancing Translational Sciences (NCATS), 2012)
Records with an inconclusive call do not appear. Where a call stands in place of a potency, no number is given. The source made the active and inactive calls. Calls come from the whole dose curve; as a rule, active = well fitted activation curve with a large enough effect; inconclusive = small, poorly fitted or top-dose-only effect; inactive = no such curve, though single readings can be large or run the other way.

Assay: qHTS assay for re-activators of p53 using a Luc reporter: Hit Validation with no p53 Expressed
Outline: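 Counter-screen of primary hits in a cell line not transfected with p53, in Opti-MEM with 10% FBS; compounds at several concentrations (10 mM stock, 1:5; top 46.1 µM in well), 24 h at 37 deg C, 5% CO2. Luminescence read after 10 min with Amplite reagent.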

SMILES	Potency
CC(=O)c1cc2c(C)c(C(=O)c3ccccc3)oc2cc1O	inactive
Cc1ccc2c(c1)C(N1CCCC1=O)CC(c1ccco1)N2 (configuration not stated)	inactive
Cc1csc2nc(COC(=O)c3cccc(N(C)C)c3)cc(=O)n12	inactive
NC(=O)c1cc2ccc(O)cc2oc1=Nc1ccccc1	inactive
CC1CCCN(C(=O)CN2C(=O)c3ccccc3S2(=O)=O)C1 (configuration not stated)	inactive
CS(=O)(=O)n1nc(-c2ccccc2)nc1NCc1ccco1	inactive
COc1ccc2oc(C(=O)Nc3nnc(C)s3)c(C)c2c1	inactive
